In PubChem BioAssay (NCI) one finds growth data, which are given here for eight compounds.

Each structure is given as a SMILES string. This is part of a sample that, as a whole, favours compounds with a hit. Of some 83,000 tested, about 20% had one in any assay.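 Activity criterion: percent growth below 10, measured after cells in 96-well plates were exposed to a single compound concentration for 48 hours.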 Unmarked numbers belong to inactive results. Calls of active or inactive are those of the source.

Among the test systems are SR leukemia; RPMI-8226 leukemia; OVCAR-8 ovarian; OVCAR-5 ovarian; OVCAR-4 ovarian; SK-OV-3 ovarian; IGROV1 ovarian; OVCAR-3 ovarian; HS 578T breast; NCI/ADR-RES ovarian; T-47D breast; BT-549 breast; MDA-MB-435 melanoma; SW-620 colon; MCF7 breast; HCT-116 colon; HCC-2998 colon; KM12 colon.
Test in all cases: NCI-60 one-dose screen, 48 h (100 = growth as untreated, 0 = no growth, -100 = all killed)
Holding throughout (conditions): 10 µM unless noted

As for `CCN1CCN(C(=O)[C@]23CCC(C)(C)C[C@H]2C2=CC[C@@H]4[C@@]5(C)CC/C(=N/O)C(C)(C)[C@@H]5CC[C@@]4(C)[C@]2(C)CC3)CC1`, the growth is 0.702% (active) in the experiment with SR leukemia; 16.6% with RPMI-8226 leukemia; 56.9% with OVCAR-8 ovarian; 78.1% in the experiment on OVCAR-5 ovarian; -20.5% (active) in the experiment on OVCAR-4 ovarian; 105% in the experiment with SK-OV-3 ovarian. Moreover, the growth with IGROV1 ovarian was 68%; in the experiment on OVCAR-3 ovarian, 53.5%; in the experiment with HS 578T breast it was 84.2%; in the experiment with NCI/ADR-RES ovarian, 60.1%; in the experiment with T-47D breast it was 36.6%; in the experiment on BT-549 breast it was 87.2%. Further, the growth is 66.1% in the experiment with MDA-MB-435 melanoma; 22.4% in the experiment on SW-620 colon; 37.5% in the experiment on MCF7 breast; 19% with HCT-116 colon; 90.4% in the experiment with HCC-2998 colon; 72.1% with KM12 colon.
Consider `O=C1c2ccccc2NC(c2cn(-c3ccccc3)nc2-c2cccnc2)N1Cc1ccccc1` (stereo not drawn), for which the growth with SR leukemia is 78.8%; in the experiment with RPMI-8226 leukemia, 76.5%; with OVCAR-8 ovarian, 98.3%; in the experiment with OVCAR-5 ovarian, 91.5%; in the experiment with OVCAR-4 ovarian, 92.2%; in the experiment on SK-OV-3 ovarian, 117%. Besides, the growth is 76.5% with IGROV1 ovarian; 102% in the experiment with OVCAR-3 ovarian; 96.2% in the experiment on HS 578T breast; 97.3% with NCI/ADR-RES ovarian; 75% in the experiment with T-47D breast; 105% in the experiment with BT-549 breast. The growth in the experiment on MDA-MB-435 melanoma was 108%; in the experiment with SW-620 colon, 105%; with MCF7 breast it was 89.3%; with HCT-116 colon, 95.5%; in the experiment on HCC-2998 colon, 97.2%; with KM12 colon it was 91.5%.
With `CCN(CC)c1ccc(/C=C/c2cc(C)c3ccccc3n2)cc1`, the growth is 43.6% in the experiment on SR leukemia; 65.6% in the experiment with RPMI-8226 leukemia; 75.1% with OVCAR-8 ovarian; 92.4% in the experiment on OVCAR-5 ovarian; 82.8% with OVCAR-4 ovarian; 57.7% in the experiment with SK-OV-3 ovarian. Further, the growth in the experiment on IGROV1 ovarian is 54.1%; in the experiment on OVCAR-3 ovarian it was 37.1%; in the experiment on HS 578T breast, 93.8%; in the experiment with NCI/ADR-RES ovarian, 15.9%; with T-47D breast, 44%; in the experiment on BT-549 breast, 93.2%. Moreover, the growth was -6.87% (active) in the experiment on MDA-MB-435 melanoma; 22.3% in the experiment with SW-620 colon; 21.2% in the experiment with MCF7 breast; 22.8% in the experiment on HCT-116 colon; 62.4% with HCC-2998 colon.
On to `Cc1cccc(C)c1NC(=O)CSC(=S)N1CCN(CCOCCO)CC1`, for which the growth is 102% with SR leukemia; 108% in the experiment with RPMI-8226 leukemia; 106% in the experiment with OVCAR-8 ovarian; 96.9% with OVCAR-5 ovarian; 102% with OVCAR-4 ovarian; 110% in the experiment with SK-OV-3 ovarian. For the same compound, the growth in the experiment with IGROV1 ovarian is 96.5%; in the experiment on OVCAR-3 ovarian, 102%; in the experiment with HS 578T breast it was 104%; in the experiment on NCI/ADR-RES ovarian, 99.5%; in the experiment with T-47D breast, 103%; with BT-549 breast it was 102%. The growth with MDA-MB-435 melanoma is 108%; in the experiment with SW-620 colon, 104%; in the experiment with MCF7 breast it was 98.1%; with HCT-116 colon it was 108%; in the experiment on HCC-2998 colon, 97.6%; with KM12 colon, 98.5%.
With `COc1cc(-c2cc3cc(O)ccc3oc2=O)cc(OC)c1OC`, the growth is 84% with SR leukemia; 91.7% with RPMI-8226 leukemia; 93.8% with OVCAR-8 ovarian; 88.8% in the experiment on OVCAR-5 ovarian; 97.3% in the experiment on OVCAR-4 ovarian; 102% in the experiment with SK-OV-3 ovarian. Moreover, the growth with IGROV1 ovarian was 98.7%; in the experiment on OVCAR-3 ovarian, 114%; in the experiment on HS 578T breast it was 81.6%; with NCI/ADR-RES ovarian, 91.2%; with T-47D breast it was 75.7%; in the experiment on BT-549 breast, 106%. In addition, the growth in the experiment on MDA-MB-435 melanoma was 90.7%; in the experiment on SW-620 colon, 108%; in the experiment on MCF7 breast, 87.2%; in the experiment with HCT-116 colon, 88.9%; in the experiment on HCC-2998 colon it was 116%; in the experiment on KM12 colon it was 93.2%.
As for `CC[C@]12C=CCN3CC[C@@]4(c5cc([C@H]6CCC(=O)N6)c(OC)cc5N(C)[C@H]4[C@@](O)(C(=O)OC)[C@@H]1OC(C)=O)[C@@H]32`, the growth was 92% [2.5 µM] in the experiment on SR leukemia; 114% [2.5 µM] in the experiment with RPMI-8226 leukemia; 103% [2.5 µM] in the experiment on OVCAR-8 ovarian; 88.4% [2.5 µM] in the experiment on OVCAR-5 ovarian; 104% [2.5 µM] with OVCAR-4 ovarian; 91.1% [2.5 µM] in the experiment with SK-OV-3 ovarian. The growth in the experiment with IGROV1 ovarian is 103% [2.5 µM]; in the experiment with OVCAR-3 ovarian it was 112% [2.5 µM]; with HS 578T breast, 113% [2.5 µM]; with NCI/ADR-RES ovarian, 107% [2.5 µM]; in the experiment with T-47D breast, 96.3% [2.5 µM]; with BT-549 breast, 113% [2.5 µM]. For the same compound, the growth is 107% [2.5 µM] with MDA-MB-435 melanoma; 108% [2.5 µM] with SW-620 colon; 93.2% [2.5 µM] with MCF7 breast; 100% [2.5 µM] in the experiment with HCT-116 colon; 110% [2.5 µM] in the experiment on HCC-2998 colon; 111% [2.5 µM] in the experiment with KM12 colon.
For the compound `CC(=O)Cc1nsc(NC(=O)c2ccoc2COc2ccccc2)n1`, the growth with SR leukemia was 104%; in the experiment with RPMI-8226 leukemia, 88.6%; in the experiment on OVCAR-8 ovarian, 103%; with OVCAR-5 ovarian, 94.1%; in the experiment on OVCAR-4 ovarian, 103%; with SK-OV-3 ovarian, 111%. In addition, the growth is 95.9% with IGROV1 ovarian; 111% in the experiment with OVCAR-3 ovarian; 107% with HS 578T breast; 99.1% in the experiment with NCI/ADR-RES ovarian; 105% with T-47D breast; 94% in the experiment with BT-549 breast. Also, the growth was 107% in the experiment on MDA-MB-435 melanoma; 105% with SW-620 colon; 98.2% in the experiment with MCF7 breast; 98% in the experiment on HCT-116 colon; 103% with HCC-2998 colon; 100% in the experiment with KM12 colon.
Regarding `N#C/C(=C\c1ccc(-c2ccc(Cl)cc2)o1)c1nc(-c2ccco2)cs1`, the growth in the experiment on SR leukemia was 95%; with RPMI-8226 leukemia it was 64.7%; in the experiment with OVCAR-8 ovarian, 97.5%; in the experiment on OVCAR-5 ovarian, 61.8%; in the experiment on OVCAR-4 ovarian, 4.22% (active); in the experiment on SK-OV-3 ovarian, 90.9%. Moreover, the growth in the experiment with IGROV1 ovarian was 68.1%; in the experiment on OVCAR-3 ovarian, 106%; in the experiment on HS 578T breast, 102%; with NCI/ADR-RES ovarian, 97.4%; in the experiment with T-47D breast, -27.1% (active); with BT-549 breast, 103%. The growth is 101% in the experiment with MDA-MB-435 melanoma; 98.5% with SW-620 colon; 14.5% in the experiment with MCF7 breast; 101% in the experiment on HCT-116 colon; 46.3% with HCC-2998 colon; 67.3% with KM12 colon.
